# Experimental data from PubChem BioAssay AID372 (MTDP, 2006).
# Hit rate of the full screen: of about 100,000 compounds, about 770 (0.77%) were called active. The list comes from a sample in which actives are over-represented; it also holds similar structures and randomly drawn compounds. Values without a mark were called inactive. No stated cut-off is given here; in the data, active means inhibition above about 50%; inactive means the rest.
# Biological target: Gag-Pol polyprotein (Human immunodeficiency virus type 1 group M subtype B (isolate HXB2)) (UniProt P04585)
# Assay: RNase H inhibition, HIV 1 Gag Pol polyprotein, FRET biochemical assay, screening (AID 372)
# Settings: HIV-1 RT RNase H, FRET RNA/DNA substrate fluorescence; at 10 µM; hits give high values
row,SMILES,inhibition
1,CCCOc1ccc(/C=C2/C(=O)NC(=O)N2C(C)=O)cc1OC,0%
2,COc1cccc(OCCOc2ccc(Br)cc2/C=C2/SC(=S)NC2=O)c1,55% (active)
3,Cc1c(N2C(=O)S/C(=C\c3ccc([N+](=O)[O-])cc3)C2=O)c(=O)n(-c2ccccc2)n1C,3%
4,CCOC(=O)C1=C(C)N=c2s/c(=C\c3ccc(-c4cc(C)c(C)c([N+](=O)[O-])c4)o3)c(=O)n2C1c1ccc(OC)c(OC)c1 (configuration not stated),51% (active)
5,O=C1NC(=O)/C(=C\c2ccc(Cl)cc2Cl)S1,16%
6,Cc1ccc(NCC(=O)N/N=C\c2c(Br)cc(Br)c(O)c2Br)cc1,17%
7,O=c1[nH]c(=S)n(-c2ccccc2)c(O)c1/C=C1\C=Nc2ccccc21,56% (active)
8,O=C(Nc1cccc2ccccc12)ON=C1c2ccccc2-c2ccccc21,56% (active)
9,CCOc1ccc(/C=C(/C#N)c2ccc(Cl)cc2)cc1Cl,54% (active)
10,Cc1ccc(C(=O)N/N=C/C=C/c2ccc([N+](=O)[O-])cc2)cn1,1%
11,CCOc1ccccc1N1COc2ccc3ccccc3c2C1,14%
12,C=CCOC(=O)C1=C(C)NC2=C(C(=O)CCC2)C1c1ccc(OCc2ccccc2)c(OC)c1 (configuration not stated),15%
13,CC1=NN(c2ccc(C)cc2)C(=O)/C1=C\c1ccc2c(c1)OCO2,2%
14,Cc1cccc(N2CCN(C(=O)c3c(-c4ccccc4Cl)noc3C)CC2)c1C,9%
15,Oc1c(Br)cc(Cl)cc1/C=C/c1ccc2cccc(O)c2n1,15%
16,CC1CCc2c(sc(N)c2C#N)C1 (configuration not stated),57% (active)
17,CCN(CC)CCN1C(=O)C(=O)/C(=C(/O)c2ccccc2)C1c1cccc([N+](=O)[O-])c1 (configuration not stated),1%
18,Cc1ccc(NC(=O)/C=C/c2ccc(Cl)cc2)cc1,8%
19,O=C(Nc1ccc(Cl)cc1)c1ccccc1C(=O)c1ccc(Cl)cc1,18%
20,CCN(CC)c1ccc(Nc2nc(-c3sc(N)nc3C)cs2)cc1,28%
21,CSc1nnc2c(n1)[nH]c1c(C)cccc12,10%
22,COc1ccccc1CC(=O)Nc1cccc(C)c1,0%
23,O=C(COc1ccccc1)Nc1ccc2oc(-c3ccc(Cl)cc3)nc2c1,49%
24,Cc1ccc(C(=O)Nc2sc3c(c2C(N)=O)CCCCCC3)cc1,32%
25,N#C/C(=C\c1ccccc1[N+](=O)[O-])c1nc(-c2cc3cc([N+](=O)[O-])ccc3oc2=O)cs1,52% (active)
26,Cc1ccc(C(=O)Oc2ccc(Cl)cc2C)cc1,2%
27,COc1ccccc1CC(=O)Nc1ccc(F)cc1,10%
